In PubChem BioAssay (NCATS):
Records with an inconclusive call do not appear. Calls of active or inactive are those of the source. Calls come from the whole dose curve; as a rule, active = well fitted cell-killing curve with a large enough effect; inconclusive = small, poorly fitted or top-dose-only effect, or effect the other way; inactive = flat fitted curve, though single readings scatter.

How the values were obtained:
Test in all cases: Primary qHTS to identify gynecologic anti-cancer compounds using libraries of approved drugs and bioactive compounds (AID 1345084); note: nearly all actives have a fitted effect of over 55% in size
C33A = settings: Gynecologic cancer cell panel viability, ATPlite luminescence, 48 h; series mostly up to 57.5 µM
Outline: (§1)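 Five-point cytotoxicity, 48 h drug exposure at 37 C, 5% CO2, on cells seeded 16 h beforehand. ATP content read by ATPlite luminescence.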

CAOV3 = settings: Gynecologic cancer cell panel viability, ATPlite luminescence, 48 h; series mostly up to 57.5 µM
Outline: as §1

CASKI = settings: Gynecologic cancer cell panel viability, ATPlite luminescence, 48 h; series mostly up to 57.5 µM
Outline: as §1

Es-2 = settings: Gynecologic cancer cell panel viability, ATPlite luminescence, 48 h; series mostly up to 57.5 µM
Outline: as §1

HeLa = settings: Gynecologic cancer cell panel viability, ATPlite luminescence, 48 h; series mostly up to 57.5 µM
Outline: as §1

Hek293T = settings: Gynecologic cancer cell panel viability, ATPlite luminescence, 48 h, control line for the selectivity index; series mostly up to 57.5 µM
Outline: as §1

JEG-3 = settings: Gynecologic cancer cell panel viability, ATPlite luminescence, 48 h; series mostly up to 57.5 µM
Outline: as §1

OV90 = settings: Gynecologic cancer cell panel viability, ATPlite luminescence, 48 h; series mostly up to 57.5 µM
Outline: as §1

PA-1 = settings: Gynecologic cancer cell panel viability, ATPlite luminescence, 48 h; series mostly up to 57.5 µM
Outline: as §1

SKOV3 = settings: Gynecologic cancer cell panel viability, ATPlite luminescence, 48 h; series mostly up to 57.5 µM
Outline: as §1

Tov-21-G = settings: Gynecologic cancer cell panel viability, ATPlite luminescence, 48 h; series mostly up to 57.5 µM
Outline: as §1

Tov112D = settings: Gynecologic cancer cell panel viability, ATPlite luminescence, 48 h; series mostly up to 57.5 µM
Outline: as §1
% is set by controls: 0 for no effect and ±100 for the full control effect.

CC1(C(=O)O)CCCC2(C)C3=CCC4CC3(CCC12)CC4CO (stereo not given)
inactive: Potency (C33A) | Potency (CAOV3) | Potency (CASKI) | Potency (Es-2) | Potency (HeLa) | Potency (Hek293T) | Potency (JEG-3) | Potency (OV90) | Potency (PA-1) | Potency (SKOV3) | Potency (Tov-21-G) | Potency (Tov112D)

C[C@@H]1C(=O)O[C@H](C)[C@H]1CC(=O)[C@](C)(O)[C@H]1CC[C@@]2(O)C3=CC(=O)[C@@H]4C[C@@H](O)[C@@H](O)C[C@]4(C)C3CC[C@]12C (stereo not given in full)
inactive: Potency (C33A) | Potency (CAOV3) | Potency (CASKI) | Potency (Es-2) | Potency (HeLa) | Potency (Hek293T) | Potency (JEG-3) | Potency (OV90) | Potency (PA-1) | Potency (SKOV3) | Potency (Tov-21-G) | Potency (Tov112D)

CC(C)(O)/C=C/CC(C)(O)C1C(O)CC2(C)C3CCC4C(C)(C)C(=O)CCC4(C)C3CCC12C (stereo not given)
inactive: Potency (C33A) | Potency (CAOV3) | Potency (CASKI) | Potency (Es-2) | Potency (HeLa) | Potency (Hek293T) | Potency (JEG-3) | Potency (OV90) | Potency (PA-1) | Potency (SKOV3) | Potency (Tov-21-G) | Potency (Tov112D)

CC1(C=O)CC[C@]2(C(=O)O[C@@H]3O[C@H](CO)[C@@H](O)[C@H](O)[C@H]3O)CC[C@]3(C)C(=CCC4[C@@]5(C)C[C@H](O)[C@H](O[C@@H]6OC[C@@H](O)[C@H](O)[C@H]6O)[C@@](C)(CO)C5CC[C@]43C)C2C1 (stereo not given in full)
inactive: activity change, negative = cytotoxicity (C33A) -2.32% [at 11.6 µM] | activity change, negative = cytotoxicity (CAOV3) -2.27% [at 11.6 µM] | activity change, negative = cytotoxicity (CASKI) 0.835% [at 11.6 µM] | activity change, negative = cytotoxicity (Es-2) -7.22% [at 11.6 µM] | activity change, negative = cytotoxicity (HeLa) -5.1% [at 11.6 µM] | activity change, negative = cytotoxicity (Hek293T) -2.72% [at 11.6 µM] | activity change, negative = cytotoxicity (JEG-3) 12.1% [at 11.6 µM] | activity change, negative = cytotoxicity (OV90) 9.96% [at 11.6 µM] | activity change, negative = cytotoxicity (PA-1) -2% [at 11.6 µM] | activity change, negative = cytotoxicity (SKOV3) 1.41% [at 11.6 µM] | activity change, negative = cytotoxicity (Tov-21-G) -1.76% [at 11.6 µM] | activity change, negative = cytotoxicity (Tov112D) -0.249% [at 11.6 µM]

CCC[C@@H]1O[C@@H]2C[C@H]3[C@@H]4CCC5=CC(=O)C=C[C@]5(C)[C@H]4[C@@H](O)C[C@]3(C)[C@]2(C(=O)CO)O1
inactive: Potency (C33A) | Potency (CAOV3) | Potency (CASKI) | Potency (Es-2) | Potency (HeLa) | Potency (Hek293T) | Potency (JEG-3) | Potency (OV90) | Potency (PA-1) | Potency (SKOV3) | Potency (Tov-21-G) | Potency (Tov112D)

C=CC(C)(C)c1[nH]c2ccccc2c1C[C@@H]1NC(=O)[C@H](Cc2c[nH]c3ccccc23)NC1=O
inactive: Potency (C33A) | Potency (CAOV3) | Potency (CASKI) | Potency (Es-2) | Potency (HeLa) | Potency (Hek293T) | Potency (JEG-3) | Potency (OV90) | Potency (PA-1) | Potency (SKOV3) | Potency (Tov-21-G) | Potency (Tov112D)

OC/C=C/c1ccc(O[C@@H]2O[C@H](CO)[C@@H](O)[C@H](O)[C@H]2O)cc1
inactive: Potency (C33A) | Potency (CAOV3) | Potency (CASKI) | Potency (Es-2) | Potency (HeLa) | Potency (Hek293T) | Potency (JEG-3) | Potency (OV90) | Potency (PA-1) | Potency (SKOV3) | Potency (Tov-21-G) | Potency (Tov112D)

COC(=O)C1=COC(O[C@@H]2O[C@H](CO)[C@@H](O)[C@H](O)[C@H]2O)[C@H]2[C@@H]1[C@H](OC(=O)CCc1ccc(O)cc1)C[C@]2(C)O (stereo not given in full)
inactive: Potency (C33A) | Potency (CAOV3) | Potency (CASKI) | Potency (Es-2) | Potency (HeLa) | Potency (Hek293T) | Potency (JEG-3) | Potency (OV90) | Potency (PA-1) | Potency (SKOV3) | Potency (Tov-21-G) | Potency (Tov112D)

C=C1C[C@@]23CCC4[C@@](C)(CCC[C@@]4(C)C(=O)OC)C2CC[C@@H]1C3 (stereo not given in full)
inactive: Potency (C33A) | Potency (CAOV3) | Potency (CASKI) | Potency (Es-2) | Potency (HeLa) | Potency (Hek293T) | Potency (JEG-3) | Potency (OV90) | Potency (PA-1) | Potency (SKOV3) | Potency (Tov-21-G) | Potency (Tov112D)

COc1cc(C2Oc3c(OC)cc(CCCO)cc3C2CO)ccc1O[C@H]1O[C@H](C)[C@@H](O)[C@H](O)[C@@H]1O (stereo not given in full)
inactive: Potency (C33A) | Potency (CAOV3) | Potency (CASKI) | Potency (Es-2) | Potency (HeLa) | Potency (Hek293T) | Potency (JEG-3) | Potency (OV90) | Potency (PA-1) | Potency (SKOV3) | Potency (Tov-21-G) | Potency (Tov112D)

CC[C@H](NC(=O)[C@H](CS(=O)(=O)CC1CC1)N[C@@H](c1ccc(F)cc1)C(F)(F)F)C(=O)C(=O)NC1CC1
inactive: Potency (C33A) | Potency (CAOV3) | Potency (CASKI) | Potency (Es-2) | Potency (HeLa) | Potency (Hek293T) | Potency (JEG-3) | Potency (OV90) | Potency (PA-1) | Potency (SKOV3) | Potency (Tov-21-G) | Potency (Tov112D)

O=C(O[C@H]1[C@@H]2C[C@@H]3OC[C@](O)([C@@H]1Cl)[C@H]2C(O[C@@H]1O[C@H](CO)[C@@H](O)[C@H](O)[C@H]1O)O3)c1ccc(O)c(O)c1 (stereo not given in full)
inactive: Potency (C33A) | Potency (CAOV3) | Potency (CASKI) | Potency (Es-2) | Potency (HeLa) | Potency (Hek293T) | Potency (JEG-3) | Potency (OV90) | Potency (PA-1) | Potency (SKOV3) | Potency (Tov-21-G) | Potency (Tov112D)

C=C1CCC2C(C)(C)C(O)CCC2(C)C1CCC(C)CCO (stereo not given)
inactive: Potency (C33A) | Potency (CAOV3) | Potency (CASKI) | Potency (Es-2) | Potency (HeLa) | Potency (Hek293T) | Potency (JEG-3) | Potency (OV90) | Potency (PA-1) | Potency (SKOV3) | Potency (Tov-21-G) | Potency (Tov112D)

OCc1ccc(O[C@@H]2O[C@H](CO)[C@@H](O)[C@H](O)[C@H]2O)cc1
inactive: Potency (C33A) | Potency (CAOV3) | Potency (CASKI) | Potency (Es-2) | Potency (HeLa) | Potency (Hek293T) | Potency (JEG-3) | Potency (OV90) | Potency (PA-1) | Potency (SKOV3) | Potency (Tov-21-G) | Potency (Tov112D)

CC(/C=C/C1=CC2=CC(=O)C(C)(O)C(O)C2=CO1)=C\C(C)CCO (stereo not given)
inactive: Potency (C33A) | Potency (CAOV3) | Potency (CASKI) | Potency (Es-2) | Potency (HeLa) | Potency (Hek293T) | Potency (JEG-3) | Potency (OV90) | Potency (PA-1) | Potency (SKOV3) | Potency (Tov-21-G) | Potency (Tov112D)
